Assay results published in PubChem BioAssay (NCI).
The panel holds about 83,000 compounds, 20% with a hit somewhere; the sample as a whole holds those more often.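 The endpoint reported here, percent growth, reads 100 for growth as untreated, 0 for no net growth and -100 for all cells dead.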 Unmarked numbers belong to inactive results. The source made the active and inactive calls. How the source made its calls: active means growth percent below 10; inactive means the rest.

Columns and labels:
Assay in all cases: NCI-60 one-dose screen, 48 h (100 = growth as untreated, 0 = no growth, -100 = all killed)
Conditions in all cases: 10 µM unless noted
[1] = tested on: NCI-H226 lung
[2] = tested on: NCI-H322M lung
[3] = tested on: HOP-62 NSCLC
[4] = tested on: NCI-H460 lung
[5] = tested on: HOP-92 NSCLC
[6] = tested on: NCI-H522 lung
[7] = tested on: A549/ATCC NSCLC
[8] = tested on: 786-0 renal
[9] = tested on: COLO 205 colon
[10] = tested on: DU-145 prostate

| SMILES | growth [1] | growth [2] | growth [3] | growth [4] | growth [5] | growth [6] | growth [7] | growth [8] | growth [9] | growth [10] |
| --- | --- | --- | --- | --- | --- | --- | --- | --- | --- | --- |
| CC(C)(C)OC(=O)N1C(=O)c2c(c3c4ccccc4[nH]c3c3ccc4ccccc4c23)C1=O | 61.3% | 52.8% | 52.2% | 37.3% | 87.9% | 47.2% | 59.7% | 77.1% | 68.1% | 57.3% |
| CCOC(=O)c1c(NC(=O)c2cccc(C(F)(F)F)c2)sc2cc(O)ccc12 | 98.1% | 98% | 99.3% | 99.9% | 102% | 81.3% | 101% | 109% | 107% | 98.9% |
| C#Cc1nc(C2=C(C)C(O)/C(=N/O)C2)cs1 (stereo not given) | 107% | 102% | 111% | 104% | 41.8% | 15.5% | 96.5% | -92.2% (active) | 128% | 87% |
| COc1cc2nc(-c3ccc(C)cc3)cc(OCCCNCC3CCCO3)c2cc1OC (stereo not given) | 89.4% | 70.4% | 75.2% | 38% | 47% | 59.1% | 61.6% | 73.5% | 45.4% | 60% |
| COc1ccccc1C(=O)CSc1nc(Nc2ccc(S(N)(=O)=O)cc2)c2ccccc2n1 | 94.9% | 82.6% | 86.7% | 85.1% | 89.6% | 90.5% | 98.5% | 91% | 107% | 96.9% |
| O=C(CSc1nccc(=O)[nH]1)Nc1ccc(-c2nc3ccccc3[nH]2)cc1 | 105% | 98.2% | 94.3% | 110% | 103% | 104% | 110% | 101% | 113% | 106% |
| O=C1c2c(c3c4cc(Br)ccc4[nH]c3c3ccc4ccccc4c23)C(=O)N1CCO | 88.9% | 96.8% | 96.3% | 62.5% | 103% | 76.5% | 91.7% | 100% | 92% | 103% |
| CS(=O)(=O)c1ccc(-c2nc3ccccn3c2C=Nc2ccc(Cl)cc2)cc1 | 102% | 76.7% | 82.8% | 57.7% | 98.5% | 58.6% | 72.1% | 69.5% | 99.6% | 61.3% |
| O=C1c2c(c3c4cccnc4[nH]c3c3ccc4ccccc4c23)C(=O)N1CCO | 80.7% | 95% | 64.5% | 17.6% | 129% | 52.8% | 78.3% | 84% | 78.4% | 87.2% |
| COc1ccc(CNS(=O)(=O)/N=C2\NC(=O)NC2=C(Cl)Cl)cc1 | 46.1% | 37.1% | 46.9% | 19% | -2.17% (active) | 2.05% (active) | 25.7% | 28.8% | 55.4% | 27.9% |
| c1ccc(CNc2ncnc3ccc(-c4cnc5[nH]ncc5c4)cc23)cc1 | 55.7% | 59.3% | 60.7% | 65.7% | 57.9% | 60.9% | 37.5% | 61.8% | 94% | 49.6% |
| COc1cc(OC)c(C2SCC(=O)N2Nc2ncnc3ccccc23)cc1OC (stereo not given) | 107% | 96.4% | 100% | 111% | 147% | 98.9% | 104% | 104% | 113% | 106% |
| COc1cccc(N2CCN(c3ncnc4c3[nH]c3ccc(F)cc34)C[C@@H]2C)c1 | -60.5% (active) | -39.9% (active) | -54.2% (active) | -17.2% (active) | -27.1% (active) | -91.8% (active) | 2.18% (active) | -58.5% (active) | -88.5% (active) | -67.3% (active) |
| COc1ccc(C(=O)c2cc(C(=O)/C=C/c3c(Cl)cccc3Cl)c3cc(C)ccn23)cc1 | 103% | 98.3% | 98.5% | 100% | 97.3% | 91.5% | 99.6% | 100% | 108% | 106% |
| OC1CCN(CCCOc2c3ccc(Cl)cc3nc3c2oc2ccccc23)CC1 | -6.33% (active) | -16.3% (active) | 12.5% | -9.21% (active) | -4% (active) | -48.9% (active) | 9.13% (active) | -30.7% (active) | -69% (active) | -0.646% (active) |
| COc1ccc([C@@H]2c3[nH]c4ccccc4c3CC3C(=O)N(C4CCN(Cc5c(F)cccc5F)CC4)CC(=O)N32)c(OC)c1 (stereo not given in full) | 57% [5.26 µM] | 83.4% [5.26 µM] | 54.8% [5.26 µM] | 65.7% [5.26 µM] | 18.8% [5.26 µM] | 67.6% [5.26 µM] | 50% [5.26 µM] | -35.9% [5.26 µM] (active) | 58.3% [5.26 µM] | 70.7% [5.26 µM] |
| O=C(N/N=C/c1ccc(Br)s1)c1[nH]c2ccc(Br)cc2c1-c1ccccc1 | 52.6% | 48.2% | 46.5% | 3.52% (active) | 46.6% | -38.5% (active) | 28.8% | 11.5% | -44.3% (active) | 18.6% |
| COc1ccc2[nH]cc(-c3cc(N)n4nc(-c5c[nH]c6ccc(OC)cc56)cc4n3)c2c1 | 36.8% | 25.4% | 76.2% | -84.6% (active) | 79.1% | 53.9% | -5.78% (active) | -86.4% (active) | -54.3% (active) | -10.5% (active) |
| Cc1c(Nc2nnc(SCC(=O)Nc3sc4c(c3C#N)CCCC4)s2)c(=O)n(-c2ccccc2)n1C | 104% | 98.9% | 107% | 100% | 121% | 97.5% | 106% | 108% | 118% | 105% |
| C#Cc1nc(C2=C(C)C(=N\O)/C(=N/O)C2)cs1 | 101% | 99.2% | 101% | 97% | 88.5% | 91.8% | 95.3% | -90.9% (active) | 118% | 92.2% |
| CN(C)c1ccc(-c2c(NC(C)(C)C)nc3c(OCCc4ccccc4)cccn23)cc1 | 10.6% | 12.2% | 25.1% | 3.22% (active) | -27.5% (active) | 5.7% (active) | 23.2% | 20.8% | -84.6% (active) | 33.2% |
| COc1ccc(-c2nc3ccc(-c4nnc(SCC(=O)Nc5ccc(C(=O)/C=C/c6ccc(Cl)cc6)cc5)o4)cc3[nH]2)cc1OC | 98.5% | 95.8% | 103% | 103% | 105% | 98.4% | 103% | 103% | 116% | 109% |
| Cc1c(NC(=O)CSc2nc3sc4c(c3c(=O)n2-c2ccc(Cl)cc2)CCCC4)c(=O)n(-c2ccccc2)n1C | 108% | 94.9% | 99.3% | 96.8% | 96.3% | 96.8% | 81.2% | 102% | 106% | 89.4% |
| CC(=NNc1ncnc2ccccc12)c1ccc(S(C)(=O)=O)cc1 | 96.8% | 100% | 95% | 108% | 95.1% | 100% | 111% | 102% | 113% | 115% |
| COc1ccc(/C=C2\SC(=Nc3cc(C)[nH]n3)NC2=O)cc1 | 86.8% | 91.9% | 85.2% | 102% | 68.5% | 97.4% | 102% | 99.8% | 90.8% | 101% |
| COc1cc2nc(-c3ccc(Cl)cc3)cc(OCCCNCC3CCCO3)c2cc1OC (stereo not given) | 75.8% | 66.7% | 64.3% | 30.2% | 35.4% | 45.1% | 53.2% | 43.3% | 33.5% | 49.2% |
